Data: PubChem BioAssay (NCATS)
Inconclusive results are not listed. A call without a number means that no potency is given here. Active and inactive are the calls of the source. Calls follow the shape of the dose curve; as a rule, active = well fitted inhibition curve with a large enough effect; inconclusive = small, poorly fitted or top-dose-only effect; inactive = no such curve, though single readings can be large or run the other way.

Experiment: qHTS assay for measurement of the activity of small molecule inhibitors on Zika virus induced Caspase-3 activity in human iPSC derived neural progenitor cells (hNPCs) (AID 1224857); also: nearly all actives have a fitted effect of over 65% in size
Details: hNPCs ZIKV-induced caspase-3/7, Caspase-Glo luminescence, 6 h; series mostly up to 45.7 µM
Procedure, shortened: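 hNPCs seeded 350 cells/well, cultured 16–20 h; compounds added 1 h before ZIKV (2 FFU/cell), 37 C 6 h. Caspase-Glo 3/7 luminescence after 30 min RT; % inhibition from induction scaled to uninfected (0%) and infected (100%) wells.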
Potency is read from the fitted curve at half-maximal effect.

Compound	Potency
CC1OC1P(=O)(O)O (configuration not stated)	inactive
COc1ccc2[nH]cc(CCN)c2c1	inactive
CCCN(CCC)CCc1ccc(O)c(O)c1	inactive
O=c1ccc2[nH]cc(C3=CCNCC3)c2[nH]1	inactive
NC(=O)c1cc(N2CC2)c([N+](=O)[O-])cc1[N+](=O)[O-]	inactive
CC1(C(=O)O)C2CCC(O2)C1(C)C(=O)O (configuration not stated)	inactive
CCNC(=O)[C@H]1O[C@@H](n2cnc3c(N)ncnc32)[C@H](O)C1O (some centres not stated)	inactive
CCOC(=O)c1ncn2c1[C@@H]1CCCN1C(=O)c1cc(OC)ccc1-2	inactive
O=C1/C(=C/c2ccccc2)C[C@@]2(O)[C@H]3Cc4ccc(O)c5c4[C@@]2(CCN3CC2CC2)[C@H]1O5	inactive
O=C(NC1CN2CCC1CC2)c1cc2ccoc2cn1 (configuration not stated)	inactive
CN1CC[C@@]2(C)c3cc(OC(=O)Nc4ccccc4)ccc3N(C)[C@@H]12	10 µM (active)
CNc1ccc2oc(C[C@H]3O[C@@]4(CC[C@H]3C)O[C@H]([C@H](C)C(=O)c3ccc[nH]3)[C@H](C)C[C@H]4C)nc2c1C(=O)O	inactive
OC1CCCCC1N1CCC(c2ccccc2)CC1 (configuration not stated)	inactive
CCCN(CCC)C1Cc2cc(OC)c(OC)cc2C1	inactive
N=C(N)c1ccc(CS(=O)(=O)F)cc1	inactive
Clc1cc(I)cc(Cl)c1NC1=NCCN1	inactive
CCN1C[C@@]2(COC)C3[C@@H](OC)C4[C@H]1C3([C@@H]1C[C@@]3(O)[C@H](OC(=O)c5ccccc5)[C@@H]1[C@]4(OC(C)=O)[C@@H](O)[C@@H]3OC)[C@H](OC)C[C@H]2O	inactive
